For 22 compounds, Potency results are on record in PubChem BioAssay (Tox21).

Molecules are shown by their SMILES. Where “and” joins values, the source holds several entries; their conditions need not be identical. Equal entries are not always repeated. Inconclusive results are not listed. Where a structure was tested more than once in an assay, its records may differ in their call. Calls of active or inactive are those of the source. Unless noted, calls follow the shape of the dose curve; as a rule, active = well fitted curve in the direction sought with a large enough effect in the repeat runs; inconclusive = weak or mixed curves; inactive = no such curve, though single readings can be large; an effect the other way counts as inactive or inconclusive.

A short description of assay [1]: qHTS assay for small molecules that induce genotoxicity in human embryonic kidney cells expressing luciferase-tagged ATAD5 (AID 651632). Also: nearly all actives have a fitted effect of over 15% in size. Put shortly:
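Quantitative HTS in HEK293T expressing luciferase-tagged ATAD5, whose levels rise upon DNA damage. Exposure ran 16 hr at 37C and 5% CO2, with luminescence read 30 min after Amplite addition at room temperature.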
Background: qHTS replaces the single test concentration by a dilution series.

A short description of assay [2]: qHTS assay for small molecule agonists of the p53 signaling pathway - cell viability (AID 651633; calls by dose curve; also: nearly all actives have a fitted effect of over 30% in size; also: potency is read from the fitted curve at half-maximal effect). In outline: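 Viability counter-read: CellTiter-Glo luminescence (30 min, room temperature) in the same p53RE-bla plates. These plates had been exposed to compounds for 16 h at 37 C.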
Assay [3] can be described thus: qHTS assay for small molecules that induce genotoxicity in human embryonic kidney cells expressing luciferase-tagged ATAD5 - cell viability (AID 651634; calls by dose curve; also: nearly all actives have a fitted effect of over 25% in size; also: potency is read from the fitted curve at half-maximal effect). Put shortly:
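After 15.5 hr incubation with compound at 37C, 5% CO2, HEK293T ATAD5-luciferase cells received CellTiter-Fluor reagent; fluorescence intensity was quantified following 30 min at 37C.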

Assay [4] can be described thus: qHTS assay for small molecule disruptors of the mitochondrial membrane potential - cell viability (AID 720634; calls by dose curve; also: nearly all actives have a fitted effect of over 20% in size; also: potency is read from the fitted curve at half-maximal effect). In outline: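 ATP-based luminescent viability readout (CellTiter-Glo, 30 min, room temperature) in HepG2 cells multiplexed with the m-MPI membrane potential dye; compound exposure lasted 1 hr at 37 C.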
A short description of assay [5]: qHTS assay to test for compound auto fluorescence at 590 nm (red) in HepG2 cells (AID 720674). Put shortly:
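We screened compounds on adherent HepG2 cells, incubating them for an hour at 37 C in 5% CO2 before reading emission at 590 nm under 540 nm excitation; values reflect equivalence to Rose Bengal sodium fluorescence.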

A short description of assay [6]: qHTS assay to test for compound auto fluorescence at 535 nm (green) in HepG2 cells (AID 720675).
Assay [7] is described as follows: qHTS assay to test for compound auto fluorescence at 460 nm (blue) in HEK293 cells (AID 720678). Put shortly:
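Measured: blue fluorescence (Ex 405/Em 460 nm) of compound-treated HEK293 cells, incubated overnight at 37C with 5% CO2 and scaled to triamterene equivalents.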

Assay [8] can be described thus: qHTS assay to test for compound auto fluorescence at 590 nm (red) in HEK293 cells (AID 720679). In outline: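 Using HEK293 cells at 2,000 per well, the screen added 23 nL of each compound after cell attachment and incubated overnight (37C, 5% CO2). The plate reader then captured red-label fluorescence, Ex/Em 540/590nm.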
Assay [9] is described as follows: qHTS assay for small molecule disruptors of the mitochondrial membrane potential (AID 720635). Also: potency is read from the fitted curve at half-maximal effect. In outline: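 Mitochondrial membrane potential tracked with Mito-MPS dye, red aggregates (ex 540/em 590 nm) against green monomers (ex 490/em 535 nm). Compound treatment 1 hr at 37C, dye 30 min in HepG2.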
The nature of assay [10]: qHTS assay for small molecule agonists of the p53 signaling pathway (AID 651631; calls by dose curve; also: nearly all actives have a fitted effect of over 15% in size; also: potency is read from the fitted curve at half-maximal effect). In outline:
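Agonist mode screen using a stably integrated beta-lactamase gene under p53 response elements in HCT-116 cells. Compound exposure lasts 16 h at 37 °C; fluorescence intensity is measured following 2 h FRET substrate loading.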

In the case of `Cc1cccc(C)c1`, the Potency result in [1], in assay [2], in assay [3], in assay [4], in assay [5] and in assay [6] was “inactive” throughout. The Potency result in assay [7] and in assay [8] was “inactive” each time.

Turning to `CC(O)(P(=O)(O)O)P(=O)(O)O`, the Potency result in assay [1], in assay [2], in assay [3], in assay [4], in [5] and in assay [6] was “inactive” in each case. Further, the Potency entry in assay [7] and in [8] was “inactive” each time.

For `CC(C)C(=O)Nc1ccc([N+](=O)[O-])c(C(F)(F)F)c1`, the Potency result in [1], in assay [2], in assay [3], in assay [5], in [6] and in assay [7] was “inactive” throughout. Moreover, the Potency entry in assay [8] was “inactive”. In assay [9], the Potency is 13.3 µM (active) and 6.29 µM (active) and 9.69 µM (active).

`CCCCCCCCCCCCCCCC[N+](C)(C)Cc1ccccc1`: the Potency result in assay [1], in assay [5], in [6], in [7] and in assay [8] was “inactive” in each case. Besides, the Potency is 11.9 µM (active) and 35.5 µM (active) and 39.3 µM (active) in [2]; 29.8 µM (active) and 79.4 µM (active) in assay [3]; 26.6 µM (active) in assay [4].

For the compound `CN(C)C(=S)SC(=S)N(C)C`, the Potency result in [10], in assay [1], in assay [5], in assay [6], in [7] and in assay [8] was “inactive” in each case. Moreover, the Potency entry in assay [2] is “inactive and 243 nM (active)”; in assay [9], 2.98 µM (active) and 28 µM (active) and 61.1 µM (active).

Regarding `COc1cccc(O)c1O`, the Potency result in assay [10], in assay [2], in [5], in assay [6], in assay [7] and in assay [8] was “inactive” each time. For the same compound, in assay [3], the Potency was 17.9 µM (active).

For `Nc1ccc(O)c([N+](=O)[O-])c1`, the Potency result in [1], in [2], in assay [5], in assay [6], in assay [7] and in assay [8] was “inactive” in each case. For the same compound, the Potency is 53.9 µM (active) in assay [3] and 3.03 µM (active) in [9].

Turning to `CN1CCc2cccc3c2[C@H]1Cc1ccc(O)c(O)c1-3`, the Potency entry in assay [1], in assay [2], in assay [3], in assay [4], in assay [9] and in assay [5] was “inactive” in each case. In addition, the Potency result in assay [6], in assay [7] and in [8] was “inactive” throughout.

`CN[C@H]1CC[C@@H](c2ccc(Cl)c(Cl)c2)c2ccccc21`: the Potency entry in assay [1], in assay [3], in assay [4], in assay [5], in assay [6] and in assay [7] was “inactive” in each case. Also, the Potency entry in assay [8] is “inactive”. Also, the Potency in assay [2] was 29.8 µM (active).

For `C=CCc1ccc(O)c(OC)c1`, the Potency entry in [10], in assay [1], in assay [2], in [3], in [5] and in [6] was “inactive” throughout. For the same compound, the Potency result in assay [7] and in assay [8] was “inactive” in each case.

For the compound `Cn1c(=O)c2c(ncn2C)n(C)c1=O`, the Potency result in [10], in [2], in assay [5], in [6], in [7] and in [8] was “inactive” throughout.

As for `Oc1ccccc1`, the Potency result in assay [10], in [2], in assay [3], in assay [4], in assay [9] and in assay [5] was “inactive” throughout. For the same compound, the Potency result in assay [6], in assay [7] and in assay [8] was “inactive” each time.

As to `CCN(CC)C(=O)c1cccc(C)c1`, the Potency entry in [1], in assay [2], in assay [3], in [4], in [5] and in assay [6] was “inactive” throughout. The Potency result in assay [7] and in [8] was “inactive” throughout.

On to `Cc1cc(C)nc(NS(=O)(=O)c2ccc(N)cc2)n1`, for which the Potency entry in assay [10], in assay [2], in assay [3], in [4], in [5] and in assay [6] was “inactive” throughout. Further, the Potency entry in assay [7] and in assay [8] was “inactive” each time.

Take `Nc1ccc([N+](=O)[O-])cc1O`: the Potency result in assay [1], in assay [2], in [5], in [6], in assay [7] and in assay [8] was “inactive” in each case. Besides, the Potency in assay [3] was 54.5 µM (active); in assay [9] it was 17.2 µM (active).

For `CCCCOC(=O)c1ccc(O)cc1`, the Potency entry in assay [10], in [2], in assay [3], in assay [4], in assay [5] and in assay [6] was “inactive” in each case. Further, the Potency result in assay [7] and in assay [8] was “inactive” each time.

`NC(=O)n1c(O)c(C(=O)c2cccs2)c2cc(Cl)ccc21`: the Potency was 5.96 µM (active) in [10], 8.41 µM (active) in assay [2] and 11.9 µM (active) in assay [9]. Further, the Potency result in assay [1], in assay [5], in [6], in [7] and in assay [8] was “inactive” each time.

For `CCCCNC(=O)NS(=O)(=O)c1ccc(C)cc1`, the Potency result in assay [10], in assay [1], in assay [2], in assay [3], in [5] and in assay [6] was “inactive” throughout. The Potency result in assay [7] and in [8] was “inactive” throughout.

With `CCCCC(CC)C(=O)O` (configuration not stated), the Potency result in assay [2], in assay [5], in [6], in assay [7] and in [8] was “inactive” each time.

For the compound `COc1ccc2cc(S(=O)(=O)N[C@H](CC(=O)N[C@H](Cc3ccc(CN4[C@H](C)CCC[C@@H]4C)cc3)C(=O)N(C)C(C)C)c3ccc4c(c3)OCO4)ccc2c1`, the Potency entry in assay [1], in assay [5], in [6], in assay [7] and in [8] was “inactive” in each case. For the same compound, in assay [3], the Potency is 57.9 µM (active).

For the compound `C/C=C/C=C/C(=O)O`, the Potency result in [2], in assay [3], in assay [5], in assay [6], in [7] and in assay [8] was “inactive” each time.

Regarding `C1=CC2C3C=CC(C3)C2C1` (configuration not stated), the Potency entry in assay [1], in [2], in assay [3], in [5], in assay [6] and in assay [7] was “inactive” each time. In addition, the Potency result in [8] was “inactive”.
